PubChem BioAssay (EPA / NIEHS)
“And” between values parts separate entries of the source, which are not always exact repeats. Identical values can stand only once. Some compounds were tested as several samples or in several runs, with calls that do not always agree. The source made the active and inactive calls. Rule for the calls: active = hit-call score of the fitted dose curve at least 0.9, where 1 is the maximum; inactive = score below 0.9.

Molecular target: Transcription factor Sp1 (Homo sapiens) (UniProt P08047)
Test: ATG_Sp1_CIS: Attagene CIS-FACTORIAL HepG2 Assay for human Specificity Protein 1 (Sp1) (AID 2282961)
Details: HepG2 Sp1 cis-reporter transcription, actives raise or lower the signal
Protocol: ATG_CIS is a cell-based, multiplexed-readout assay that uses HepG2, a human liver cell line, with measurements taken at 24 hours after chemical dosing in a 24-well plate.ATG_Sp1_CIS is one of 52 assay component(s) measured or calculated from the ATG_CIS assay. It is designed to make measurements of mRNA induction, a form of inducible reporter, as detected with fluorescence intensity signals by Reverse transcription polymerase chain reaction (RT-PCR) and Capillary electrophoresis technology.Data from the assay component ATG_Sp1_CIS was analyzed into 1 assay endpoint. This assay endpoint, ATG_Sp1_CIS, was analyzed with bidirectional fitting relative to DMSO as the negative control and baseline of activity. Using a type of inducible reporter, measures of mRNA for gain or loss-of-signal activity can be used to understand the reporter gene at the transcription factor-level as they relate to the gene SP1. Furthermore, this assay endpoint can be referred to as a primary readout, because this assay has produced multiple assay endpoints where this one serves a reporter gene function. To generalize the intended target to other relatable targets, this assay endpoint is annotated to the dna binding intended target family, where the subfamily is zinc finger.
Human liver HepG2 cells are transiently transfected with multiple reporter transcription units (MRTUs) in 6-well plates using FuGene 6 reagent (Roche; 3 ml FuGene/1 mg DNA). The MRTU constructs are regulated by a cis-regulating element (promoter). […] A major difference between the CIS and TRANS system is that in CIS activities of endogenous TFs are measured, whereas the TRANS assay evaluates changes in activities of exogenous, chimeric NR-Gal4 proteins. […] At the end of 24 hour incubation, total RNA was isolated using TriZol reagent (Invitrogen). The isolated RNA is then reverse-transcribed using oligo(dT) primer and Mo-MLV reverse transcriptase (Invitrogen) with DNAse I (Ambion) treatment for 30 min. The one-tenth of the produced cDNA was amplified by PCR using Taq DNA polymerase (Invitrogen) and two reporter sequence-specific primers. The PCR products were fluorescently labeled by primer extension with 6-arboxyfluorescein (6-FAM) 5'-labeled reporter sequence-specific primer (2 min at 95 C, 20 s at 68 C and 10 min at 72 C) and these products were digested with 5U of HpaI (New England Biolabs) for 2h at 37 C. The fragments were purified using Qiaquick PCR columns (Qiagen), analyzed on an ABI 3130xL genetic analyzer (Applied Biosystems) with peak positions identified by using a set of X-rhodamine (ROX)-labeled MapMarker1000 molecular weight standards (BioVentures). The raw capillary electrophoresis data was processed using Attagraph software (Attagene).

Chain of Transcription factor Sp1 (Homo sapiens) (P08047 whole entry, looked up): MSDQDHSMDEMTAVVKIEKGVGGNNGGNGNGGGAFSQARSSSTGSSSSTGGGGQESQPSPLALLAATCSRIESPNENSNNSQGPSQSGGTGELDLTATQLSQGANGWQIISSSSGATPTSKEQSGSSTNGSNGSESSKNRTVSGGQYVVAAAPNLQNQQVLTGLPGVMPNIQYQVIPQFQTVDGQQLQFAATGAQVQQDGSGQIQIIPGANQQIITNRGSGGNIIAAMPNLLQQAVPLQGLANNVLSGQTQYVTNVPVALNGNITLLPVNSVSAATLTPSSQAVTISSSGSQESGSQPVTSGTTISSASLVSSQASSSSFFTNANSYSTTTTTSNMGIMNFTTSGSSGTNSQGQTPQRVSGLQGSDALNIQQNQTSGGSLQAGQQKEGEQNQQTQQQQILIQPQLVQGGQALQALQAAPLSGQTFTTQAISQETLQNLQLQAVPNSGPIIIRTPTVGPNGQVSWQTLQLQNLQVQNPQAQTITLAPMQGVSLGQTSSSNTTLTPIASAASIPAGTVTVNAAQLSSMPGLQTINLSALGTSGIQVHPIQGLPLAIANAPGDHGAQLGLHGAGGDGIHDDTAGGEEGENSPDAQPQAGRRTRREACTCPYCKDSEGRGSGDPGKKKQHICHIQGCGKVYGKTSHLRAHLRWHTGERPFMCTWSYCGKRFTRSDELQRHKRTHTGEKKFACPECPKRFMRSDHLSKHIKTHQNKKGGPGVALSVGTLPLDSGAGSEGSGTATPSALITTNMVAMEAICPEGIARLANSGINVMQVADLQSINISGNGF

| Compound | outcome | AC50 |
| --- | --- | --- |
| CCOC(=O)CC(SP(=S)(OC)OC)C(=O)OCC (stereo not given) | inactive |  |
| CNC(=O)ON=CC(C)(C)SC | inactive |  |
| CCCCNC(=O)OCC#CI | inactive | 31.9 µM (active) |
| N#CC(CCc1ccc(Cl)cc1)(Cn1cncn1)c1ccccc1 (stereo not given) | inactive |  |
| CNC(=S)S | inactive |  |
| CCCN(CCC)c1c([N+](=O)[O-])cc(S(N)(=O)=O)cc1[N+](=O)[O-] | inactive |  |
| CC(Oc1ccc(Cl)cc1Cl)C(=O)O (stereo not given) | inactive |  |
| O=C(O)c1nc(Cl)ccc1Cl | inactive |  |
| OC(c1ccc(Cl)cc1)(c1cncnc1)c1ccccc1Cl (stereo not given) | inactive | 12.6 µM (active) |
| C#CCOS(=O)OC1CCCCC1Oc1ccc(C(C)(C)C)cc1 (stereo not given) | inactive |  |
| C=CC1(C)OC(=O)N(c2cc(Cl)cc(Cl)c2)C1=O (stereo not given) | inactive |  |
| Cc1c(F)c(F)c(COC(=O)C2C(/C=C(\Cl)C(F)(F)F)C2(C)C)c(F)c1F (stereo not given) | inactive |  |
| CCc1nn(C)c(C(=O)NCc2ccc(C(C)(C)C)cc2)c1Cl | inactive |  |
| COc1nc(C)nc(NC(=O)NS(=O)(=O)c2ccccc2CCC(F)(F)F)n1 | inactive |  |
| CO/C=C(/C(=O)OC)c1ccccc1Oc1cc(Oc2ccccc2C#N)ncn1 | inactive |  |
| N#Cc1cc(Br)c(O)c(Br)c1 | inactive |  |
| Fc1ccc(Oc2ccnc3cc(Cl)cc(Cl)c23)cc1 | inactive |  |
| COC(=O)c1ccccc1C(=O)OC | inactive |  |
| N#Cc1nn(-c2c(Cl)cc(C(F)(F)F)cc2Cl)c(N)c1S(=O)C(F)(F)F (stereo not given) | inactive |  |

| Compound | outcome | AC50 |
| --- | --- | --- |
| COc1ccc(C(c2ccc(OC)cc2)C(Cl)(Cl)Cl)cc1 | inactive | 24.4 µM (active) and 38.1 µM (active) |
| CCOc1cc(Oc2ccc(C(F)(F)F)cc2Cl)ccc1[N+](=O)[O-] | inactive |  |
| CC(C)(C)c1ccc(CSc2cnn(C(C)(C)C)c(=O)c2Cl)cc1 |  | 0.0129 µM (active) |
| CON(C)C(=O)Nc1ccc(Cl)c(Cl)c1 | inactive |  |
| COc1nc(NC(C)C)nc(NC(C)C)n1 | inactive |  |
| CS/C(C)=N/OC(=O)N(C)SN(C)C(=O)O/N=C(\C)SC | inactive |  |
| CC1COC(Cn2cncn2)(c2ccc(Oc3ccc(Cl)cc3)cc2Cl)O1 (stereo not given) | inactive |  |
| CN(C)C(=S)SSC(=S)N(C)C | inactive |  |
| CCNc1nc(Cl)nc(NC(C)C)n1 | inactive |  |
| CC(C)C1(C)N=C(c2nc3ccccc3cc2C(=O)O)NC1=O (stereo not given) | inactive |  |
| CCNc1nc(Cl)nc(NCC)n1 | inactive |  |
| Cc1cc(Cl)ccc1OCC(=O)O | inactive |  |
| COP(=S)(OC)Oc1nc(Cl)c(Cl)cc1Cl | inactive |  |
| CCCCOC(=O)c1ccccc1C(=O)OCCCC | inactive |  |
| CCCC1COC(Cn2cncn2)(c2ccc(Cl)cc2Cl)O1 (stereo not given) | inactive |  |
| COc1nc(C)nc(NC(=O)NS(=O)(=O)c2ccccc2Cl)n1 | inactive |  |
| C=CCC1=C(C)[C@@H](OC(=O)[C@@H]2[C@@H](C=C(C)C)C2(C)C)CC1=O | inactive |  |
| COP(N)(=O)SC (stereo not given) | inactive |  |
